According to PubChem BioAssay (EPA / NIEHS):
Results filed as inconclusive are left out. The source made the active and inactive calls. How the source made its calls, unless noted: active means hit-call score of the fitted dose curve at least 0.9, where 1 is the maximum; inactive means score below 0.9.

Biological target: Ratio of Nucleoli Translocation and Cytoplasm, AR (gene 367) (UniProt P10275)
Experiment: UPITT_HCI_U2OS_AR_TIF2_Nucleoli_Cytoplasm_Ratio_Antagonist: University of Pittsburgh U2OS Androgen Receptor-Transcriptional Intermediary Factor 2 (AR-TIF2) Antagonism High Content Imaging Assay for Ratio of Nucleoli Translocation and Cytoplasm (AID 2283999; active means hit-call score of the fitted dose curve at least 0.9, where 1 is the maximum;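 further: antagonists lower the DHT-driven ratio of nucleolar to cytoplasmic red signal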)
Procedure, shortened: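 U2OS cells expressing RFP-tagged human AR and GFP-tagged TIF2; compounds tested at 20 uM final (0.2% DMSO) in primary screen, 0.195–50 uM (0.5% DMSO) for concentration response. Readout: nucleolar-to-cytoplasmic red fluorescence ratio by high-content imaging, fitted relative to DHT.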

Sequence of Ratio of Nucleoli Translocation and Cytoplasm, AR (gene 367) (P10275 whole entry, looked up): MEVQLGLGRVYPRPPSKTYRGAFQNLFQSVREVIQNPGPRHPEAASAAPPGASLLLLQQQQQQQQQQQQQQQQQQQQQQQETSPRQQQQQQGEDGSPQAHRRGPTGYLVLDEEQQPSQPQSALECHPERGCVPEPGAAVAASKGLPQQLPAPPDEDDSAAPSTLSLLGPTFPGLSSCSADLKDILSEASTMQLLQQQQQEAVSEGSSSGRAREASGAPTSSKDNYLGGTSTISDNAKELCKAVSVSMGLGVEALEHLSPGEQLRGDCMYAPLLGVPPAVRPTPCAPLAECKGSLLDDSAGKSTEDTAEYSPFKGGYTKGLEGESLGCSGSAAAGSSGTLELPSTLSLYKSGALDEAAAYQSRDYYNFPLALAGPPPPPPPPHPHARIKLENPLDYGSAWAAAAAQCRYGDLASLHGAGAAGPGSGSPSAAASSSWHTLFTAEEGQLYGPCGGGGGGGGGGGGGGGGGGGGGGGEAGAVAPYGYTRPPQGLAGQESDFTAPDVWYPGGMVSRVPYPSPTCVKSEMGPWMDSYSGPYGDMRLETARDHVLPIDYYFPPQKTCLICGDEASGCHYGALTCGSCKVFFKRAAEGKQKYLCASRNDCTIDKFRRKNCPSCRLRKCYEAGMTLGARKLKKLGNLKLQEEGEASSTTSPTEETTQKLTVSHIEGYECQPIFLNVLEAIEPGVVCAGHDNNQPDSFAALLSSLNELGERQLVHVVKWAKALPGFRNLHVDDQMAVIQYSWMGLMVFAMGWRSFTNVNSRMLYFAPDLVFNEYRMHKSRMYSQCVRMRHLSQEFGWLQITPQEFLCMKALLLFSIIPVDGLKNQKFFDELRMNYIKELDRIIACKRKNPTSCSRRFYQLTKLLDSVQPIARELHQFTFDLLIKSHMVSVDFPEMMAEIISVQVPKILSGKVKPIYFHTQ

Row | SMILES | outcome | AC50
1 | Cc1ccc(S(=O)(=O)Oc2ccc(N=Nc3ccc(-c4ccc(N=Nc5c(O)ccc6cc(S(=O)(=O)O)cc(S(=O)(=O)O)c56)c(C)c4)cc3C)cc2)cc1 | inactive | 
2 | C[C@H]1O[C@@H](O[C@H]2[C@@H](O)C[C@H](O[C@H]3[C@@H](O)C[C@H](O[C@H]4CC[C@@]5(C)[C@H](CC[C@@H]6[C@@H]5C[C@@H](O)[C@]5(C)[C@@H](C7=CC(=O)OC7)CC[C@]65O)C4)O[C@@H]3C)O[C@@H]2C)C[C@H](O)[C@@H]1O | inactive | 
3 | OCc1cccc(Oc2ccccc2)c1 | inactive | 
4 | CC1CCC(C(C)C)C(O)C1 (configuration not stated) | inactive | 
5 | CC(=O)C1(C)CC2=C(CCCC2(C)C)CC1C (configuration not stated) | inactive | 
6 | CCOC(=O)[C@@H](C)Oc1ccc(Oc2nc3ccc(Cl)cc3o2)cc1 | inactive | 
7 | Nc1ccc(N)c2c1C(=O)c1ccccc1C2=O | inactive | 
8 | CCCCCCCCC=CCCCCCCCC1=NCCN1CCO | inactive | 
9 | BrCc1cccc(Oc2ccccc2)c1 | inactive | 
10 | CC(C=O)Cc1ccc(C(C)(C)C)cc1 (configuration not stated) | inactive | 
11 | CC(C)CCCCCCc1ccc(OCCOCCO)cc1 | inactive | 
12 | CCc1cc(Cc2cc(CC)cc(C(C)(C)C)c2O)c(O)c(C(C)(C)C)c1 |  | 50 µM (active)
13 | CCCCC1CCC(O)CC1 (configuration not stated) | inactive | 
14 | CC(=O)O[C@H]1C[C@@H]2CC[C@@]1(C)C2(C)C | inactive | 

Biological target: Ratio of Nucleoli Translocation and Cytoplasm, AR (gene 367) (UniProt P10275)
Experiment: UPITT_HCI_U2OS_AR_TIF2_Nucleoli_Cytoplasm_Ratio_Agonist: University of Pittsburgh U2OS Androgen Receptor-Transcriptional Intermediary Factor 2 (AR-TIF2) Agonism High Content Imaging Assay for Ratio of Nucleoli Translocation and Cytoplasm (AID 2284000; active means hit-call score of the fitted dose curve at least 0.9, where 1 is the maximum;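 further: hits raise the red nucleolar to cytoplasm ratio above vehicle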)
Procedure, shortened: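 Read-out first: nucleolar-to-cytoplasm ratio of red (AR-RFP) signal, quantified by high-content imaging in U2OS cells co-expressing TIF2-GFP. Activity is scored as signal increase over DMSO. Single-point screening used 20 uM final (0.2% DMSO).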

Row | SMILES | outcome | AC50
15 | Cc1ccc(S(=O)(=O)Oc2ccc(N=Nc3ccc(-c4ccc(N=Nc5c(O)ccc6cc(S(=O)(=O)O)cc(S(=O)(=O)O)c56)c(C)c4)cc3C)cc2)cc1 | inactive | 
16 | OCc1cccc(Oc2ccccc2)c1 | inactive | 
17 | CCCCCCCCSCCO | inactive | 
18 | CC(=O)C1(C)CC2=C(CCCC2(C)C)CC1C (configuration not stated) | inactive | 
19 | CCOC(=O)[C@@H](C)Oc1ccc(Oc2nc3ccc(Cl)cc3o2)cc1 | inactive | 
20 | Nc1ccc(N)c2c1C(=O)c1ccccc1C2=O | inactive | 
21 | CCCCCCCCCCCCCC(=O)OCC(O)CO (configuration not stated) | inactive | 
22 | CCCCCCCCC=CCCCCCCCC1=NCCN1CCO |  | 13.7 µM (active)
23 | BrCc1cccc(Oc2ccccc2)c1 | inactive | 
24 | CC(C=O)Cc1ccc(C(C)(C)C)cc1 (configuration not stated) | inactive | 
25 | CCc1cc(Cc2cc(CC)cc(C(C)(C)C)c2O)c(O)c(C(C)(C)C)c1 |  | 91.2 µM (active)
26 | CCCCC1CCC(O)CC1 (configuration not stated) | inactive | 

System: not listed separately
Experiment: CCTE_Shafer_MEA_acute_spike_number: CCTE's Neural Acute Assay for Total Number of Spikes, Shafer Lab (AID 2284008);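 on AC50: curve fitted for decrease in spike count so AC50 reflects inhibitors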
Procedure, shortened: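 Rat cortical cultures, DIV 13/15, 37 C. 40 min baseline rec, cpd 0.03-40 uM, 40 min post-dose rec. Band-pass 300-5000 Hz, spike threshold 8x rms; % change in spike count per well, DMSO neg ctrl, loss-of-signal fit.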

Row | SMILES | outcome | AC50
27 | O=CN1CCOCC1 | inactive | 
28 | CC1(C)CCC[C@]2(C)[C@H]3CCO[C@]3(C)CC[C@@H]12 | inactive | 
29 | CN(C)C(=S)SC(=S)N(C)C | inactive | 
30 | COCCc1ccc(OCC(O)CNC(C)C)cc1 (configuration not stated) | inactive | 
31 | CC(CN=Cc1ccccc1O)N=Cc1ccccc1O (configuration not stated) | inactive | 
32 | CCCCCCC(CO)CCCC (configuration not stated) |  | 5.36 µM (active)
33 | O=C(Nc1ccc2c(O)c(N=Nc3ccc(N=Nc4ccc(S(=O)(=O)O)cc4)cc3)c(S(=O)(=O)O)cc2c1)c1ccccc1 | inactive | 
34 | Oc1c(Cl)cc(Cl)c(Cl)c1Cc1c(O)c(Cl)cc(Cl)c1Cl |  | 0.266 µM (active)
35 | C=CC(C)(O)CCC=C(C)C (configuration not stated) | inactive | 
36 | CCOC(=O)C(C#N)=C(c1ccccc1)c1ccccc1 | inactive | 

System: not listed separately
Experiment: CCTE_Shafer_MEA_acute_firing_rate_mean: CCTE's Neural Acute Assay for Mean Firing Rate, Shafer Lab (AID 2284009);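 further: analyzed for loss of signal so actives lower firing rate relative to DMSO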
Procedure, shortened: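 Percent change in well-mean firing rate was derived from extracellular spikes detected at 8x rms noise (300-5000 Hz band-pass) before and after a 40-min compound exposure. Cultures were primary rat cortical neurons, tested at 0.03-40 uM.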

Row | SMILES | outcome | AC50
37 | O=CN1CCOCC1 | inactive | 
38 | CC1(C)CCC[C@]2(C)[C@H]3CCO[C@]3(C)CC[C@@H]12 | inactive | 
39 | CN(C)C(=S)SC(=S)N(C)C | inactive | 
40 | COCCc1ccc(OCC(O)CNC(C)C)cc1 (configuration not stated) | inactive | 
41 | CC(CN=Cc1ccccc1O)N=Cc1ccccc1O (configuration not stated) | inactive | 
42 | CCCCCCC(CO)CCCC (configuration not stated) |  | 5.36 µM (active)
43 | O=C(Nc1ccc2c(O)c(N=Nc3ccc(N=Nc4ccc(S(=O)(=O)O)cc4)cc3)c(S(=O)(=O)O)cc2c1)c1ccccc1 | inactive | 
44 | Oc1c(Cl)cc(Cl)c(Cl)c1Cc1c(O)c(Cl)cc(Cl)c1Cl |  | 0.266 µM (active)
45 | C=CC(C)(O)CCC=C(C)C (configuration not stated) | inactive | 
46 | CCOC(=O)C(C#N)=C(c1ccccc1)c1ccccc1 | inactive | 

System: not listed separately
Experiment: CCTE_Harrill_HTTr_Viability_MCF7: CCTE's 6-hour Cell Viability Assessment for the High-Throughput Transcriptomics (HTTr) Platform, in MCF-7 cells cultured in DMEM + 10% fetal bovine serum, Harrill Lab (AID 2284010)
Procedure, shortened: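 Membrane integrity was scored by high-content imaging of propidium iodide dye exclusion after a 6 h exposure across an eight-point dilution series. Data were fitted bidirectionally relative to DMSO as negative control and baseline.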

Row | SMILES | outcome
47 | C[C@H]1O[C@@H](O[C@H]2[C@@H](O)C[C@H](O[C@H]3[C@@H](O)C[C@H](O[C@H]4CC[C@@]5(C)[C@H](CC[C@@H]6[C@@H]5C[C@@H](O)[C@]5(C)[C@@H](C7=CC(=O)OC7)CC[C@]65O)C4)O[C@@H]3C)O[C@@H]2C)C[C@H](O)[C@@H]1O | inactive
48 | CC1(C)C2=CCCC(C)(C)[C@]23CC[C@H]1C3 | inactive
49 | COCCc1ccc(OCC(O)CNC(C)C)cc1 (configuration not stated) | inactive
50 | OCc1cccc(Oc2ccccc2)c1 | inactive
51 | CC1CCC(C(C)C)C(O)C1 (configuration not stated) | inactive
52 | CC(CN=Cc1ccccc1O)N=Cc1ccccc1O (configuration not stated) | inactive
53 | CC(=O)O[C@@H]1CC2CCC1(C)C2(C)C (some centres not stated) | inactive
54 | CC(=O)C1(C)CC2=C(CCCC2(C)C)CC1C (configuration not stated) | inactive
55 | CCOC(=O)[C@@H](C)Oc1ccc(Oc2nc3ccc(Cl)cc3o2)cc1 | inactive
56 | CCc1ccc(O)cc1 | inactive
57 | Oc1c(Cl)cc(Cl)c(Cl)c1Cc1c(O)c(Cl)cc(Cl)c1Cl | inactive
58 | C[C@H](CCC(=O)NCC(=O)O)[C@H]1CC[C@H]2[C@@H]3[C@H](O)C[C@@H]4C[C@H](O)CC[C@]4(C)[C@H]3C[C@H](O)[C@]12C | inactive
59 | CC(C=O)Cc1ccc(C(C)(C)C)cc1 (configuration not stated) | inactive
60 | O=C(O)CCCCCCCCC(=O)O | inactive
61 | CC=Cc1ccc(OC)c(OC)c1 | inactive
62 | CC1=CC[C@@]23C[C@@H]1C(C)(C)[C@@H]2CC[C@H]3C | inactive
63 | Brc1ccc(Br)c(Br)c1 | inactive
64 | C=CC(C)(O)CCC=C(C)C (configuration not stated) | inactive
65 | CCOC(=O)c1ccc(N)cc1 | inactive
66 | CCc1cc(Cc2cc(CC)cc(C(C)(C)C)c2O)c(O)c(C(C)(C)C)c1 | inactive
67 | C=CC(=O)OCCCC | inactive
